Broadly, the inhibition is the relative decrease from the control value, in per cent.

Experiment [1] deals with T1, Ephrin type-B receptor 2 (Homo sapiens) (UniProt P29323).
T1 sequence (whole entry): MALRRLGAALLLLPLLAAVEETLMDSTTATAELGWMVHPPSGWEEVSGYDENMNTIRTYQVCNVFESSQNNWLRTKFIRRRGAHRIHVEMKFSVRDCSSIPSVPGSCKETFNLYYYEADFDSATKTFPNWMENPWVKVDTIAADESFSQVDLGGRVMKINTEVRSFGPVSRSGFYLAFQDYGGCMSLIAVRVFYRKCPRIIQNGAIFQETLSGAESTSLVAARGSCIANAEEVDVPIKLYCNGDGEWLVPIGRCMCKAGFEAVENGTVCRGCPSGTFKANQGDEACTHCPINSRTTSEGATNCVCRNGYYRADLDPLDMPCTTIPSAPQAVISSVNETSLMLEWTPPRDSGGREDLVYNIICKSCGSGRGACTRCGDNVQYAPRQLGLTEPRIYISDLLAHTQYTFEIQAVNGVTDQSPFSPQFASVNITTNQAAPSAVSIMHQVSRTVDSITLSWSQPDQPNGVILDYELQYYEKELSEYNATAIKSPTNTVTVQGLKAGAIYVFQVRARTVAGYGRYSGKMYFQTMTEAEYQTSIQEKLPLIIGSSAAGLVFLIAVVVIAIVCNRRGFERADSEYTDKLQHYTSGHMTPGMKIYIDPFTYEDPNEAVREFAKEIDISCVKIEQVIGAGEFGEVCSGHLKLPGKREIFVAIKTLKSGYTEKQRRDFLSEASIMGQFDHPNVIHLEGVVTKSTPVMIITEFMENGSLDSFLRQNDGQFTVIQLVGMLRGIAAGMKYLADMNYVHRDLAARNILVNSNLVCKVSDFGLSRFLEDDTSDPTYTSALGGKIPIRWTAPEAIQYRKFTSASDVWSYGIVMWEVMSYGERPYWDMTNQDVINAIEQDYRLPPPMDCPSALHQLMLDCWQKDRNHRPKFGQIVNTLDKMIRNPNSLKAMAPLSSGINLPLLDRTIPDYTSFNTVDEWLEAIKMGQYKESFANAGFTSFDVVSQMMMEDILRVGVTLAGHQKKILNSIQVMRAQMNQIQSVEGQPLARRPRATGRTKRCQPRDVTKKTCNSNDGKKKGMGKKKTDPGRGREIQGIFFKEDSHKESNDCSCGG
The note with it: at 1 µM.

Experiment [2] concerns the target T2, Ephrin type-B receptor 3 (Homo sapiens) (UniProt P54753).
T2 sequence (whole entry): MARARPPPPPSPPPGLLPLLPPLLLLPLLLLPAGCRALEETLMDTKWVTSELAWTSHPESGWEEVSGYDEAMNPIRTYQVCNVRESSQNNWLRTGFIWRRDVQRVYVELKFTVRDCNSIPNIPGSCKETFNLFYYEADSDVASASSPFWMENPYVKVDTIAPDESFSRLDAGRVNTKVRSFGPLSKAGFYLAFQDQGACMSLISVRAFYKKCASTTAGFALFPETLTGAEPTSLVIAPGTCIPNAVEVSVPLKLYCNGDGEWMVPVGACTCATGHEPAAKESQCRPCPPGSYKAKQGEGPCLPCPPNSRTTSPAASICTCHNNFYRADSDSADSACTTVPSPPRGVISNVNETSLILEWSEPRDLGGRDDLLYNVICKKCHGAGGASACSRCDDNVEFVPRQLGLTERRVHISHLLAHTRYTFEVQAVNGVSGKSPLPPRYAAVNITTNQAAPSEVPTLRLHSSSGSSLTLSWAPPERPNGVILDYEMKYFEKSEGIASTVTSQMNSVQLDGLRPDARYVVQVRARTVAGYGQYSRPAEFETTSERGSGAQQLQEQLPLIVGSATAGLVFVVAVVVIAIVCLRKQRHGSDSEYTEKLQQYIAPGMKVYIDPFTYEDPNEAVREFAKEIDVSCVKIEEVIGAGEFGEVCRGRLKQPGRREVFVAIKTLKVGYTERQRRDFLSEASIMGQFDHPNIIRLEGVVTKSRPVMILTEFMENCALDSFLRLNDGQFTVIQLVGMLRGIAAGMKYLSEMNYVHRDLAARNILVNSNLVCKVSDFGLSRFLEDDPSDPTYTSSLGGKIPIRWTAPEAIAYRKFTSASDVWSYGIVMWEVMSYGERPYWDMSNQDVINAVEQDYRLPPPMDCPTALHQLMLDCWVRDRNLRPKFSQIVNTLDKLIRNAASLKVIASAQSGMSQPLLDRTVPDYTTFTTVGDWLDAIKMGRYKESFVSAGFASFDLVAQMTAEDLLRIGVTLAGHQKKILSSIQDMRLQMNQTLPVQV
The conditions noted are these: at 0.1 µM.

For experiment [3], the target named is T2, Ephrin type-B receptor 3 (Homo sapiens). The conditions noted are these: at 1 µM.
Experiment [4] deals with T3, Ephrin type-B receptor 4 (Homo sapiens) (UniProt P54760).
T3 sequence (whole entry): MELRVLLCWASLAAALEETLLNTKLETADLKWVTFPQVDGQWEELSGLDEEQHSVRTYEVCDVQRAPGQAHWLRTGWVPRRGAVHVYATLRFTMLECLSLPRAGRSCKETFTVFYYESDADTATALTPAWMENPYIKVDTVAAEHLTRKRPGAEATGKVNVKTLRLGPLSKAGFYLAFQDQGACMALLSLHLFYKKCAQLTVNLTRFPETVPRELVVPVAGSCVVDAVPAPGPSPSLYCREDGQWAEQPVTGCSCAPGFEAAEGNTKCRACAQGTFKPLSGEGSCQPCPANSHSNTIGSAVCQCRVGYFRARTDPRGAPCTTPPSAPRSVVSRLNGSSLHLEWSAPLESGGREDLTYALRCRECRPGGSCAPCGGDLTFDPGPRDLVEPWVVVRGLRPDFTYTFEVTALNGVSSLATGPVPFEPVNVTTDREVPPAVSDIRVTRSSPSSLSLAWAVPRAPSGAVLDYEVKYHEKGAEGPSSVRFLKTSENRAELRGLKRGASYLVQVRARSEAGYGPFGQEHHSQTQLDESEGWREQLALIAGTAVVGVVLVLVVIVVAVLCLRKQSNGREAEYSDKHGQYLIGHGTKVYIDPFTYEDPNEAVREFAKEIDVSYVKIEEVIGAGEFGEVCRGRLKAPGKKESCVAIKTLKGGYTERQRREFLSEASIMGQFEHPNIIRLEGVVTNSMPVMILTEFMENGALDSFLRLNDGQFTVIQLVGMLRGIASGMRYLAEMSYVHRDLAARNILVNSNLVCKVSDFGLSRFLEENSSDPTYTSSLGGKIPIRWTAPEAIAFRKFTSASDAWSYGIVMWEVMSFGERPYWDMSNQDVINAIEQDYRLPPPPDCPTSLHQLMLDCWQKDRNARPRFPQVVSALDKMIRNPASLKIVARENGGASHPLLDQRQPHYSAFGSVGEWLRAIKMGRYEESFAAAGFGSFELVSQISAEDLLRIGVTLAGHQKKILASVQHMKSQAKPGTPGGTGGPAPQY
The conditions noted are these: at 0.1 µM.

Experiment [5] addresses T3, Ephrin type-B receptor 4 (Homo sapiens). The conditions noted are these: at 1 µM.
Experiment [6] deals with Receptor tyrosine-protein kinase erbB-2 (Homo sapiens) (UniProt P04626). The note with it: at 0.1 µM.
Experiment [7] shares this target. The note with it: at 1 µM.
Experiment [8] deals with Receptor tyrosine-protein kinase erbB-4 (Homo sapiens) (UniProt Q15303). The note with it: at 0.1 µM.
The target is the same in experiment [9]. The conditions noted are these: at 1 µM.
In experiment [10] the target is Tyrosine-protein kinase Fer (Homo sapiens) (UniProt P16591). The note with it: at 0.1 µM.
For experiment [11] the target is unchanged. The conditions noted are these: at 1 µM.
Experiment [12] addresses Tyrosine-protein kinase Fes/Fps (Homo sapiens) (UniProt P07332). The conditions noted are these: at 0.1 µM.
Experiment [13] has the same target. The conditions noted are these: at 1 µM.
Experiment [14] deals with Fibroblast growth factor receptor 1 (Homo sapiens) (UniProt P11362). The conditions noted are these: at 0.1 µM.
Experiment [15] has the same target. The conditions noted are these: at 1 µM.
Experiment [16] has as its target Fibroblast growth factor receptor 2 (Homo sapiens) (UniProt P21802). The conditions noted are these: at 0.1 µM.
The target is the same in experiment [17]. The conditions noted are these: at 1 µM.
In experiment [18] the target is Fibroblast growth factor receptor 3 (Homo sapiens) (UniProt P22607). The conditions noted are these: at 0.1 µM.
The target is the same in experiment [19]. The note with it: at 1 µM.
In experiment [20] the target is Fibroblast growth factor receptor 4 (Homo sapiens) (UniProt P22455). The conditions noted are these: at 0.1 µM.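 Note: values are mean percent inhibition of FGFR4.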
Fibroblast growth factor receptor 4 (Homo sapiens), sequence (P22455 22-802 limits assumed): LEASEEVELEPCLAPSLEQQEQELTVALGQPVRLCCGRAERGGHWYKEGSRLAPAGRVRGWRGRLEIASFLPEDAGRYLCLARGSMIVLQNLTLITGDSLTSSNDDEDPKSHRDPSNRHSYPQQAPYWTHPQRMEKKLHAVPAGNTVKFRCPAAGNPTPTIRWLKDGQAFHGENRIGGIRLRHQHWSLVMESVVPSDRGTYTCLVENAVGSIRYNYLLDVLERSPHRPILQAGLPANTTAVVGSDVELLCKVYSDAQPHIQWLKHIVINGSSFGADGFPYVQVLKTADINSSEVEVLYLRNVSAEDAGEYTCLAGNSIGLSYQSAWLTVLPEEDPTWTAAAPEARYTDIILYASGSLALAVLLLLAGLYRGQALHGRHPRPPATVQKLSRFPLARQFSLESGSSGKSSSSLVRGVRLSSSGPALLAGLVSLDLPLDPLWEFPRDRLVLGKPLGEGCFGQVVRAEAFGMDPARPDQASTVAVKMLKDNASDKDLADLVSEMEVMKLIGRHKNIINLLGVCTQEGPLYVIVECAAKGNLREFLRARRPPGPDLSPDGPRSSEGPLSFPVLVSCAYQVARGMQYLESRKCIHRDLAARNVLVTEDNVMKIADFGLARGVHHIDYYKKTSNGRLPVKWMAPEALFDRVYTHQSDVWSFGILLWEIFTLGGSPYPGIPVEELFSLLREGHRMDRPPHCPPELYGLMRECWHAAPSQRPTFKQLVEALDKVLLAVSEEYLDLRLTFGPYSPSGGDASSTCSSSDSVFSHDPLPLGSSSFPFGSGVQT

Fibroblast growth factor receptor 2 (Homo sapiens), sequence (P21802 22-821 limits assumed): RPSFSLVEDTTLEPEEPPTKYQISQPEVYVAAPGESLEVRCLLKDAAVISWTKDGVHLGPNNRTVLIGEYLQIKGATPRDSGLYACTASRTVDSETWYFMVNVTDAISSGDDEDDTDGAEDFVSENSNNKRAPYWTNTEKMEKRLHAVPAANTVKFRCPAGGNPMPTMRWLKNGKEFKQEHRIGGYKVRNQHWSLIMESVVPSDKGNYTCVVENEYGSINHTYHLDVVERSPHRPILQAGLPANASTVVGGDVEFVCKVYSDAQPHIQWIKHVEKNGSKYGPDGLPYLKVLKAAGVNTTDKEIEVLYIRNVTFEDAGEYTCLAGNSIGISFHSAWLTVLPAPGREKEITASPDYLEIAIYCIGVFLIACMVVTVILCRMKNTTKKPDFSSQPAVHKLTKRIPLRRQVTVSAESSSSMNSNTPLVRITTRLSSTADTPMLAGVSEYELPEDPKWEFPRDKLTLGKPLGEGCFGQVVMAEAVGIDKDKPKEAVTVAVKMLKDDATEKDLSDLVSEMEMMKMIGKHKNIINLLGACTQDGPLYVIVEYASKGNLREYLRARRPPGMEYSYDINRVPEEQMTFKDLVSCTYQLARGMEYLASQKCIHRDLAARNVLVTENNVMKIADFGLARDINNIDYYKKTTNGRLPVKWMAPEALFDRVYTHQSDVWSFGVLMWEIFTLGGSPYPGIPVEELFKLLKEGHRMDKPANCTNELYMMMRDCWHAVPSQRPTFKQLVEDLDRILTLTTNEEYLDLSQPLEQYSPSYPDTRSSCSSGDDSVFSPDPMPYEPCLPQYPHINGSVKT
Fibroblast growth factor receptor 1 (Homo sapiens), sequence (P11362 22-822 limits assumed): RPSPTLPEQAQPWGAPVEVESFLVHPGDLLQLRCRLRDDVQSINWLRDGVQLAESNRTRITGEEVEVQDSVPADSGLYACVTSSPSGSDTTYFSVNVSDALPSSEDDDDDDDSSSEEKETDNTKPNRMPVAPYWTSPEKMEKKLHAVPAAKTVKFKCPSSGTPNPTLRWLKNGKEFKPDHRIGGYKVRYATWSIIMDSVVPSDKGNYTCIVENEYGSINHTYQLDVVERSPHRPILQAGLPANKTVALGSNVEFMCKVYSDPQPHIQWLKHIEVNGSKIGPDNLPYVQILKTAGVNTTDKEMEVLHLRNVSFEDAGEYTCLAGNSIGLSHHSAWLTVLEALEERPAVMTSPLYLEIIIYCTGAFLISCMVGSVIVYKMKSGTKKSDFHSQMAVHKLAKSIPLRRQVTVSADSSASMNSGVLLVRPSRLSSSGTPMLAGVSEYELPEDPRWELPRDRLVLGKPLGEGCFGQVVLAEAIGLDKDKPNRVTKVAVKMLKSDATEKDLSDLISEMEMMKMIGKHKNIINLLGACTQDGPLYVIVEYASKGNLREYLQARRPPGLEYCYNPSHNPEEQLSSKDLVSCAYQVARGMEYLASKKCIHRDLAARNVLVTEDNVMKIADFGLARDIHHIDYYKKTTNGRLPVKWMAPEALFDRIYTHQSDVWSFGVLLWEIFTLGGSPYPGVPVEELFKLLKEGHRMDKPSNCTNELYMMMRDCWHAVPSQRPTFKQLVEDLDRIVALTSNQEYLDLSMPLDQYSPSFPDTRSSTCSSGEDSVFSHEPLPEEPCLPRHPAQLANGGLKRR
Receptor tyrosine-protein kinase erbB-2 (Homo sapiens), sequence (P04626 whole entry): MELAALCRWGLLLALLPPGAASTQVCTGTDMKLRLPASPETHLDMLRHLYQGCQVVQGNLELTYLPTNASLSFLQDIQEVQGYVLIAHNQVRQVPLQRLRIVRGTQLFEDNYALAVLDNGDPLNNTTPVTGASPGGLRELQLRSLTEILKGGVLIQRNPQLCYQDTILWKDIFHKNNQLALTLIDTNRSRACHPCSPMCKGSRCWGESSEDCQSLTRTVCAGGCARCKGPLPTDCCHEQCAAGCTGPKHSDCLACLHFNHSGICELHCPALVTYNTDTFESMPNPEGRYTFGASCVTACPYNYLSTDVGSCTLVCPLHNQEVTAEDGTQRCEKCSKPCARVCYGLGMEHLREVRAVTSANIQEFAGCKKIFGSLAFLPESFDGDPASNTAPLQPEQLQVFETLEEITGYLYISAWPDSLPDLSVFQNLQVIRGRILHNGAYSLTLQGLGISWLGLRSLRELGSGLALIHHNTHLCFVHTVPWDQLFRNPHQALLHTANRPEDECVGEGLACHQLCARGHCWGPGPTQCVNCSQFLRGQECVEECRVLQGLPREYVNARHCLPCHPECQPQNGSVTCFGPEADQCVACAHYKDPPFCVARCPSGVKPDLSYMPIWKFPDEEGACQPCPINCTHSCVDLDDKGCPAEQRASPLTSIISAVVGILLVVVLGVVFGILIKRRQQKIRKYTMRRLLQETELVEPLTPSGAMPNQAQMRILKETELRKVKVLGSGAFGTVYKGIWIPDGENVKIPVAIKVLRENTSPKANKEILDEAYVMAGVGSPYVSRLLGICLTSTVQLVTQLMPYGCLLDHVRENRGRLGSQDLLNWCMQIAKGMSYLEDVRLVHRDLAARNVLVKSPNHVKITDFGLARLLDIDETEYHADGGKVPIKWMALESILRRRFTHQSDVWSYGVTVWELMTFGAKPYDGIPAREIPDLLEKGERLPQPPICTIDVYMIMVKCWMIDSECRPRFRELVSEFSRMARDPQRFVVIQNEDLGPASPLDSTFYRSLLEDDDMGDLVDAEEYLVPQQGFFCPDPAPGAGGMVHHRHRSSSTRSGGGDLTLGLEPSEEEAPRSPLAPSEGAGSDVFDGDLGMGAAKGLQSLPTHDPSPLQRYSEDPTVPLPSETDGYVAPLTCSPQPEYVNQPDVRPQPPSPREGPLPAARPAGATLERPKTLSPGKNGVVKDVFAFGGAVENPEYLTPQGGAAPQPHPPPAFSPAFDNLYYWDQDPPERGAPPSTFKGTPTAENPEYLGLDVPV
Tyrosine-protein kinase Fes/Fps (Homo sapiens), sequence (P07332 whole entry): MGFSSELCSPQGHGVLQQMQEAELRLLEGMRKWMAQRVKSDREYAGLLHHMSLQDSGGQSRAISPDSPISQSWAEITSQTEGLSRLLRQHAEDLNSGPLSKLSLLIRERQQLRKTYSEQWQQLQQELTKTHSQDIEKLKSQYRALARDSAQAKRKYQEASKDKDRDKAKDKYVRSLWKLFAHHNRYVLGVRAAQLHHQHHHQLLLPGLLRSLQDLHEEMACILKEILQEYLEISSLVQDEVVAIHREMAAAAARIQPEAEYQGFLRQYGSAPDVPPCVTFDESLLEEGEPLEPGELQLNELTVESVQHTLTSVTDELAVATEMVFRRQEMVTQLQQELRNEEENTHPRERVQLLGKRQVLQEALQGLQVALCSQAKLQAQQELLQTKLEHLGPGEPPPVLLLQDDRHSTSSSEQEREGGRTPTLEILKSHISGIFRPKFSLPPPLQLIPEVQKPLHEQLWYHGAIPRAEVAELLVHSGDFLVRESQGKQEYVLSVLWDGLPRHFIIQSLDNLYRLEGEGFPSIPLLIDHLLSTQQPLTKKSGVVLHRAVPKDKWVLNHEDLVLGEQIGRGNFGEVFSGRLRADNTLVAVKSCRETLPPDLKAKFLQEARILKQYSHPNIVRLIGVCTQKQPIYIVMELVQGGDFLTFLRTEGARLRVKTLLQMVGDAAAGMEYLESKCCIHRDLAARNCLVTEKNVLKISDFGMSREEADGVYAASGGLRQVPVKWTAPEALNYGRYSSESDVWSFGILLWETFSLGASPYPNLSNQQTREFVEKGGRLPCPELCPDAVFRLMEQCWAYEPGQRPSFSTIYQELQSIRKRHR

Turning to `CCNC(=O)O[C@H]1CN[C@H](C#Cc2cc3ncnc(Nc4ccc(OCc5cccc(F)c5)c(Cl)c4)c3s2)C1`, the inhibition in experiment [1] is 4.8%; in experiment [2] it was 3.91%; in [3] it was 5.16%; in experiment [4], 3.25%; in [5], 4.36%; in experiment [6], 8.63%. Also, the inhibition in [7] is 60.4%; in [8] it was 94.2%; in experiment [9], 101%; in [10], 4.88%; in experiment [11], -0.34%; in [12], 2.67%. In addition, the inhibition worked out at 3.23% in experiment [13]; 3.91% in experiment [14]; 4.51% in experiment [15]; 2.71% in [16]; 4.31% in experiment [17]; 4.87% in experiment [18]. The inhibition in experiment [19] was 4.14%; in [20], 1.14%.

With `O=C(Nc1n[nH]c2cc(-c3ccc(F)cc3)ccc12)C1CC1`, the inhibition in experiment [1] is 7.07%; in [2], 5.69%; in experiment [3] it was 1.87%; in [4], 1.47%; in experiment [5], 2.87%; in experiment [6], 1.75%. The inhibition in experiment [7] was -0.76%; in experiment [8] it was 6.81%; in experiment [9] it was 11.6%; in experiment [10], 5.3%; in [11] it was 1.55%; in [12], 1.98%. Moreover, the inhibition in experiment [13] came out at 2.43%; in [14], 3.72%; in experiment [15] it was 5.84%; in [16] it was 1.37%; in experiment [17], 3.08%; in experiment [18], 4.83%. The results for the inhibition in [19] and in experiment [20] were 3.2% and -1.21%, respectively.

As to `COc1ccc(CNC(=O)c2ccc(-c3cc(-c4nnc(C)o4)ccc3C)cc2)cc1`, the inhibition in [1] was 10.6%; in [2] it was -0.7%; in [3], 0.39%; in [4], 1.69%; in [5], -0.88%; in experiment [6] it was 3.57%. Moreover, the inhibition in experiment [7] amounted to 10.7%; in experiment [8], 2.27%; in experiment [9] it was 7.19%; in experiment [10], 2.8%; in experiment [11], 4.77%; in experiment [12], 1.89%. Also, the inhibition in experiment [13] came out at 2.09%; in experiment [14] it was 3.05%; in experiment [15], 2.33%; in experiment [16], 3.51%; in experiment [17] it was 5.88%; in experiment [18] it was 2.91%. Further, the inhibition in experiment [19] was found to be 5.29%; in experiment [20], 3.34%.

As for `FC(F)(F)c1cccc(-c2nn3ncccc3c2-c2ccnc(Nc3ccc4c(c3)OCCO4)n2)c1`, the inhibition in experiment [1] turned out to be 18.1%; in experiment [2] it was 5.94%; in experiment [3] it was 3%; in experiment [4], 2.8%; in experiment [5], 21.3%; in experiment [6], 1.37%. The inhibition in [7] came out at 11.4%; in experiment [8], 48.3%; in experiment [9], 81.5%; in [10], 0.32%; in experiment [11], 10.8%; in [12], 1.96%. The inhibition stood at 3.62% in experiment [13]; 2.8% in experiment [14]; 5.15% in [15]; 1.92% in experiment [16]; 9.05% in experiment [17]; 4.74% in experiment [18]. The inhibition amounted to 7.93% in experiment [19] and 0.03% in [20].

(Values after ChEMBL document CHEMBL1961873, “Compounds: GSK PKIS; Assays: Nanosyn kinase panel” (2012).)
